Drawing on PubChem BioAssay (NCI), this text covers growth for 16 compounds.

Compounds without any hit were thinned out: in the full panel of roughly 83,000, 20% have a hit.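 Each cell line was grown in a 96-well plate and treated with one concentration of compound for 48 hours. Values below 10 were considered active.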 A number with no mark means an inactive call. Activity calls are given as the source filed them.

The assay concerns HL-60(TB) leukemia. Put plainly: NCI-60 one-dose screen, 48 h (100 = growth as untreated, 0 = no growth, -100 = all killed). The conditions noted are these: 10 µM unless noted.
For the compound `CNC(=O)c1cc(Oc2cccc3nc(NC(=O)Nc4cc(C(F)(F)F)ccc4Cl)ccc23)ccn1`, the growth is 103%.

For the compound `COc1ccc(/C(Cl)=N/N=C(\Cl)c2cc(OC)c(OC)c(OC)c2)cc1OC(C)=O`, the growth was 81.2%. As for `O=C1/C(=C/c2ccccc2)COc2ccc(O)cc21`, the growth is 33.9%.

Turning to `Cc1ccc2c(c1)c1nc3cc(C)c(C)cc3nc1n2CCN(C)C`, the growth was 11%. As for `Fc1cc2[nH]ncc2c2c3c(c(-c4cn[nH]c4)nc12)CCCC3`, the figure is -13.2% (active).

As to `CCN1C(=O)N(CC)C2Nn3c(s/c(=C4\C(=O)N(CCC(C)C)c5ccccc54)c3=O)=NC21` (stereo unspecified), the growth is 83.1%.

Consider `NC(=O)NC(=O)c1ccc(Cl)cc1`, for which the growth was 95%. As to `O=C(/C=C\c1ccccc1Cl)c1ccccc1`, the growth is 110%. As for `O=C(CN1C(=O)/C(=C/c2ccc(Cl)cc2)SC1=S)NCCCN1CCOCC1`, the figure is 98.7%; as for `O=C(N=c1n(-c2ccccc2)nc2n1CCN2C1=NCCN1C(=O)c1ccc(Cl)cc1)c1ccc(Cl)cc1`, 51.2%; as for `Cc1cccc2c1O/C(=C\c1ncc([N+](=O)[O-])n1C)C2=O`, -9.87% (active). As for `O=C1Nc2ccccc2C12CC(c1ccccc1)=NN2` (stereo unspecified), the figure is -8.55% (active); as for `CC1CC(O)CC(C)(C)C1` (stereo unspecified), 80.8%; as for `O=C(CCCNC(=O)c1nc(-c2ccccc2)n(-c2ccccc2)n1)NO`, 87.9%.

Turning to `COc1ccc(/C=C(\c2cc(OC)c(OC)c(OC)c2)c2nnc(-c3cccs3)o2)cc1`, the growth was 92%.

As to `O=C(O)/C=C\C(=O)N1C/C(=C\c2ccccc2Cl)C(=O)/C(=C/c2ccccc2Cl)C1`, the growth is -3.51% (active).
